The values below come from PubChem BioAssay.

Experiment [1] has as its target Nuclear receptor coactivator 3 (Homo sapiens) (UniProt Q9Y6Q9). Description: SRC3 coactivator transcriptional activity inhibitors, confirmation, cell-based, luminescence, quadruplicate (AID 588792;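 active = mean inhibition over 43.08%, the solvent-only control mean plus 3 SD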;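 note: 0% = DMSO treated cells and 100% = gossypol at 36 µM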). As to conditions: HEK293 GAL4-SRC3 luciferase reporter, at 3.6 µM, hits give high values. (In general: Reporter assays use an easily measured gene product as a stand-in for the process of interest.)

In experiment [2] the test system is transactivating tegument protein VP16 (Human herpesvirus 1), Gal4-VP16 luciferase reporter. Description: VP16 transactivation inhibitors, counter-screen for SRC3 inhibitor project, cell-based, luminescence, high throughput (AID 588794; in the data active = inhibition above about 30%). The following applies: mammalian cells, VP16-driven luciferase reporter luminescence; at 3.6 µM; hits give high values.
In experiment [3] the target is Nuclear receptor coactivator 1 (Homo sapiens) (UniProt Q15788). Description: SRC1 coactivator transcriptional activity inhibitors, confirmation, cell-based, luminescence, quadruplicate (AID 588820;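 active = mean inhibition above 46.68%, the untreated control wells mean plus 3 SD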;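 note: 0% = DMSO wells and 100% = gossypol 36 µM treated wells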). As to conditions: HEK293 GAL4-SRC1 luciferase reporter, at 3.6 µM, hits give high values.
Experiment [4] is described as follows: VP16 transactivation inhibitors, counter-screen for SRC1 inhibitor project, cell-based, luminescence, high throughput (AID 588824; in the data active = inhibition above about 25%). As to conditions: cell-based VP16 transactivation luciferase luminescence; at 3.6 µM; hits give high values.
A short description of experiment [5]: StAR promoter reporter inhibitors, counter-screen for LRH-1 inverse agonist project, cell-based, luminescence, high throughput (AID 651611; in the data active = inhibition above about 28%). The following applies: StAR promoter luciferase reporter counterscreen, at 3.6 µM, hits give high values. On the technique in general: The purpose of a counterscreen is to sort out artefacts and off-target activity.
Experiment [6] has as its target Nuclear receptor subfamily 5 group A member 2 (Homo sapiens) (UniProt O00482). Description: LRH-1 (NR5A2) inverse agonists, retest, confirmation, cell-based, luminescence (AID 651613; in the data active = inhibition above about 42%;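 note: HEK293T cells co-transfected with LRH-1 and StAR promoter luciferase reporter; 0% = vehicle wells and 100% = parental cells lacking receptor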). As to conditions: cell-based LRH-1 luciferase reporter, inverse agonism; at 3.6 µM; hits give high values.
Experiment [7] deals with Steroidogenic factor 1 (Homo sapiens) (UniProt Q13285). The experiment is described as follows: SF1 (NR5A1) inverse agonists, counter-screen for LRH-1 inverse agonist project, cell-based, luminescence, high throughput (AID 651614; in the data active = inhibition above about 44%;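 note: cells cotransfected with StAR promoter reporter and SF1 expression vector; 0% = vehicle on cells with receptor and 100% = vehicle on cells lacking receptor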). As to conditions: cell-based SF1 luciferase reporter, at 3.6 µM, hits give high values.
A short description of experiment [8]: VP16 transactivation reporter inhibitors, counter-screen for LRH-1 inverse agonist project, cell-based, luminescence, high throughput (AID 651615; in the data active = inhibition above about 33%). As to conditions: Gal4-VP16 luciferase reporter cells, at 3.6 µM, hits give high values.
For experiment [9], the system named is transactivating tegument protein VP16 (Human herpesvirus 1). The experiment is described as follows: VP16 transactivation reporter inhibitors, counter-screen for SRC2 inhibitor project, cell-based, luminescence, single concentration (AID 652007). As to conditions: cell-based VP16 transactivation luciferase reporter, at 8.9 µM, hits give high values.
The target in experiment [10] is Nuclear receptor coactivator 2 (Homo sapiens) (UniProt Q15596). The experiment is described as follows: SRC2 coactivator transcriptional activity inhibitors, confirmation, cell-based, luminescence, HEK293, triplicate (AID 652008;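 active = mean inhibition above 46.5%, the solvent-only control mean plus 3 SD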;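 note: 0% = DMSO-treated cells and 100% = Gossypol at 36 µM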). As to conditions: HEK293 GAL4-SRC2 luciferase reporter, at 8.9 µM, hits give high values.

Active and inactive are the calls of the source. Cut-off read from the data, not from the text of the source, unless noted: active = inhibition above about 36%; inactive = the rest.

Sequence of Nuclear receptor coactivator 2 (Homo sapiens) (Q15596 whole entry, looked up, the tested form may be a part): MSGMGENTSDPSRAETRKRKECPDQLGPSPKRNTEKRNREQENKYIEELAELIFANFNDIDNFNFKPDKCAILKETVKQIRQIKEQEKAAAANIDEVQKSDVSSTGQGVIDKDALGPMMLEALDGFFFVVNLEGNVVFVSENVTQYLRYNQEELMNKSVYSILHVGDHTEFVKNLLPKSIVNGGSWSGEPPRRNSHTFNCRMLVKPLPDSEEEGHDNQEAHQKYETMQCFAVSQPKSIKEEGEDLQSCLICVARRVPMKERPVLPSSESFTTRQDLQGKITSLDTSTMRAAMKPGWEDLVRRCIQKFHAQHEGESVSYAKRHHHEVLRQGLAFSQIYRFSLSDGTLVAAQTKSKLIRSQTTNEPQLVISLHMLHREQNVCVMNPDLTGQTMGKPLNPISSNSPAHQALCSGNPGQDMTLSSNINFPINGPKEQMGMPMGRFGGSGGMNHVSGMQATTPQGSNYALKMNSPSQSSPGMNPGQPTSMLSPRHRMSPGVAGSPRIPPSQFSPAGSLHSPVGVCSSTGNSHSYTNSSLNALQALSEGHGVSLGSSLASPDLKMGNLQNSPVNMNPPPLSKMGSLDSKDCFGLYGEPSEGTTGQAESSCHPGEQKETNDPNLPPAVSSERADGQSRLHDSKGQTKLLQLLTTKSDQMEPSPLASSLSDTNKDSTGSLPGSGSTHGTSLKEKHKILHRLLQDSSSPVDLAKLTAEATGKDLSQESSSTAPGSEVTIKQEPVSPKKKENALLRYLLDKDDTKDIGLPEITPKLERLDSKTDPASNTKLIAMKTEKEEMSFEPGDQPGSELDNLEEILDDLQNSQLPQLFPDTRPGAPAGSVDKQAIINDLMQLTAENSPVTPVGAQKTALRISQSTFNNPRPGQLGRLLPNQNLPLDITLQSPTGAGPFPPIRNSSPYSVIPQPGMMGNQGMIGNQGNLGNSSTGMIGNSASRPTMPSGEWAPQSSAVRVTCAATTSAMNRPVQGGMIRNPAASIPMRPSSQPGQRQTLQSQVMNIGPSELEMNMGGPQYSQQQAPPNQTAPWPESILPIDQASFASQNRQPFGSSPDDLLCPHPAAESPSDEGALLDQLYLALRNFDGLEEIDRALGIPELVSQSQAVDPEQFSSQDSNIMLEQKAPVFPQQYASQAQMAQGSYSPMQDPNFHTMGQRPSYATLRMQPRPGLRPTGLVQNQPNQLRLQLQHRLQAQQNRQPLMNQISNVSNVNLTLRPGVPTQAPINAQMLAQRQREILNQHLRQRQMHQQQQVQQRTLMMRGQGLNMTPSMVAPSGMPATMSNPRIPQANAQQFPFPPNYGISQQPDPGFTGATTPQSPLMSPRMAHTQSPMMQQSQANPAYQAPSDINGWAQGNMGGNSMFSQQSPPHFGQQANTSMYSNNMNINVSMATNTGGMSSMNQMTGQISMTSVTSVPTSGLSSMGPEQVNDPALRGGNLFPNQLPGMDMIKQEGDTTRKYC
Sequence of Nuclear receptor subfamily 5 group A member 2 (Homo sapiens) (O00482 whole entry, looked up): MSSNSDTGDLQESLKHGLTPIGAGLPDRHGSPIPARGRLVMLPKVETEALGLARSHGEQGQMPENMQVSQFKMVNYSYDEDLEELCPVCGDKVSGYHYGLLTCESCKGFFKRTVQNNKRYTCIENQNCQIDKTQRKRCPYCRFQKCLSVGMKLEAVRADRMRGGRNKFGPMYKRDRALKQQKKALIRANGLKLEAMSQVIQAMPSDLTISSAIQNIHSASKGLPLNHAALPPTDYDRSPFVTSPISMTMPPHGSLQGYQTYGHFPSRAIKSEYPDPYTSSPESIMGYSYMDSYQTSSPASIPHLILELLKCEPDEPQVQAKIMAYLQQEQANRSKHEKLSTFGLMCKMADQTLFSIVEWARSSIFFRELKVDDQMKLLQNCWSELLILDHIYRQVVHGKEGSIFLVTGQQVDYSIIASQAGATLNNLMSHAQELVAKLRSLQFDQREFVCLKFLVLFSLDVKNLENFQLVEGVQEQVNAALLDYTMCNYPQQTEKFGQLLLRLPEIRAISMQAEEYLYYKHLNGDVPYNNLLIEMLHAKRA
Sequence of Nuclear receptor coactivator 1 (Homo sapiens) (Q15788 whole entry, looked up, the tested form may be a part): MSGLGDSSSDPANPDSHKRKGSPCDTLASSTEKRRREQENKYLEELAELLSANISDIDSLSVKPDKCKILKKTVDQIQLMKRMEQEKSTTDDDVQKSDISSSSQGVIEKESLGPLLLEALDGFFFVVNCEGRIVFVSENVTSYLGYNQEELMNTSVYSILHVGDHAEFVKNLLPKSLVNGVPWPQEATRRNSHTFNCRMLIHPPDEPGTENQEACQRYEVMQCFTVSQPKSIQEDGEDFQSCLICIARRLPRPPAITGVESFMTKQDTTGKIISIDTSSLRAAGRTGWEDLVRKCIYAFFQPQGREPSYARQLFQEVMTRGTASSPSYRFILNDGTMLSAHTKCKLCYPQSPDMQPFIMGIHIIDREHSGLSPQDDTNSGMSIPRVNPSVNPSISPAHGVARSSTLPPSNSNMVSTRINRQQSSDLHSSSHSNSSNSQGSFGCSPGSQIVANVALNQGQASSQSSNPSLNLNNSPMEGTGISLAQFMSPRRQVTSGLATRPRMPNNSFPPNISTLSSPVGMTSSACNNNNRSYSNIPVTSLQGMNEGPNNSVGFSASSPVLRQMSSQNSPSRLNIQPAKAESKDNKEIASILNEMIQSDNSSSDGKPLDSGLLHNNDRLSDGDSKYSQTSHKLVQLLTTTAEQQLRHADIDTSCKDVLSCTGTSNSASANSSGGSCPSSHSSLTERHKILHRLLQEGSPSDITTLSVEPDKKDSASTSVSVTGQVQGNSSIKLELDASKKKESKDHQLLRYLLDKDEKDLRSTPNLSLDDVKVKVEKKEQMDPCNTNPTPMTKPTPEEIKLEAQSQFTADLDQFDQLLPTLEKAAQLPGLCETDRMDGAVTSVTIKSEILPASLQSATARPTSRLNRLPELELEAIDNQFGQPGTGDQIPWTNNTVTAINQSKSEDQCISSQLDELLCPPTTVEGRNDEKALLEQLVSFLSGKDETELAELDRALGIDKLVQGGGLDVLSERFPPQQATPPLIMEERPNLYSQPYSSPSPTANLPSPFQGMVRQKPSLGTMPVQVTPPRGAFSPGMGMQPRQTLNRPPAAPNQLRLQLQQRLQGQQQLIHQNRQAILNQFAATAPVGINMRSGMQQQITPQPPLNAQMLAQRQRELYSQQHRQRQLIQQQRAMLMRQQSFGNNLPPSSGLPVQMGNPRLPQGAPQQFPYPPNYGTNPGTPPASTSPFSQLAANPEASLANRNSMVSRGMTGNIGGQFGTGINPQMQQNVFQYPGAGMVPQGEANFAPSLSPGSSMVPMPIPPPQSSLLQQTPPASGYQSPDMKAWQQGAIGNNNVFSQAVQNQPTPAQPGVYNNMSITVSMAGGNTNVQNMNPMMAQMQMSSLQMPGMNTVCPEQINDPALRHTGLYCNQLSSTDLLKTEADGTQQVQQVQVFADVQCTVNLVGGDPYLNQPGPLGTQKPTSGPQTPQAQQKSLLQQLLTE
Sequence of Steroidogenic factor 1 (Homo sapiens) (Q13285 whole entry, looked up, the tested form may be a part): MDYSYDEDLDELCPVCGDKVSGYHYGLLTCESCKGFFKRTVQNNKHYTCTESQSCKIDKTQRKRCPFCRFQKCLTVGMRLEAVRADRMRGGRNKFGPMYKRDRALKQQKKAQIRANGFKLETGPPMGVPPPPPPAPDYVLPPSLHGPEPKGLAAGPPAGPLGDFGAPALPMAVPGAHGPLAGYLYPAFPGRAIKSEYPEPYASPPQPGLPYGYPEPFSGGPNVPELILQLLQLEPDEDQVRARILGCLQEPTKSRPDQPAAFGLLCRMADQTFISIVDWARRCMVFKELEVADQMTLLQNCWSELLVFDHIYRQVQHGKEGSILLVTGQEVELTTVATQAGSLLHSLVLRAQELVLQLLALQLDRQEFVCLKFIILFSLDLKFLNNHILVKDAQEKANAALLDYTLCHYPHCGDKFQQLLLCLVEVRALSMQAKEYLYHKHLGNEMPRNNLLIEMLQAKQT

What is called inhibition is the relative decrease from the control value, in per cent. Regarding `COc1ccc2c(c1)-c1c(ssc1=S)C(C)(C)N2`, the inhibition in experiment [1] was 73.3% (active); in [2] it was 54.6% (active); in experiment [3] it was 64% (active); in experiment [4], 50.3% (active); in experiment [5] it was 28.7% (active); in experiment [6], 46.7% (active). Also, the inhibition is 41.5% (inactive) in experiment [7], 67.9% (active) in experiment [8], 6.45% (inactive) in experiment [9] and 49.7% (active) in experiment [10].
Turning to `CN=c1scc(-c2cccs2)n1/N=C/c1ccccc1O`, the inhibition in experiment [1] was 91.6% (active); in experiment [2] it was 89.5% (active); in [3], 80% (active); in experiment [4], 81.4% (active); in experiment [5], 90.6% (active); in [6], 90.4% (active). The inhibition is 91.2% (active) in experiment [7], 89.6% (active) in experiment [8], 96.8% (active) in experiment [9] and 97.8% (active) in experiment [10].
Turning to `OCC1OC(n2ccc3c2ncn2ncnc32)C(O)C1O` (stereo not given), the inhibition in experiment [1] is 64.6% (active); in experiment [2], 44.2% (active); in experiment [3] it was 55.1% (active); in experiment [4], 38.2% (active); in experiment [5], 52.8% (active); in [6] it was 49.2% (active). In addition, the inhibition is 38.8% (inactive) in experiment [7], 60.2% (active) in experiment [8], 12.2% (inactive) in experiment [9] and 46.4% (inactive) in experiment [10].
Take `CCOc1cccc(/C=N/NC(=S)Nc2ccccc2[N+](=O)[O-])c1O`: the inhibition was 70.3% (active) in experiment [1]; 57.6% (active) in experiment [2]; 44.9% (inactive) in experiment [3]; 38.2% (active) in [4]; 66.1% (active) in [5]; 22.9% (inactive) in experiment [6]. Further, the inhibition in experiment [7] was 65.2% (active); in experiment [8], 54% (active); in [9] it was 39.7% (active); in experiment [10], 73.3% (active).
For the molecule `CCCC(=O)Nc1ccc(C(=O)N/N=C/c2ccc([N+](=O)[O-])o2)cc1`, the inhibition in experiment [1] was 88.8% (active); in experiment [2], 69.5% (active); in experiment [3] it was 74.8% (active); in experiment [4], 66.5% (active); in experiment [5], 86.9% (active); in [6], 102% (active). In addition, the inhibition in [7] is 95.1% (active); in experiment [8], 80.5% (active); in [9] it was 23.3% (inactive); in experiment [10], 53.8% (active).
In the case of `CCCS(=O)(=O)c1cnc(C2COc3ccccc3O2)nc1N` (stereo not given), the inhibition was 61.5% (active) in experiment [1]; 44.9% (active) in experiment [2]; 18.9% (inactive) in experiment [3]; 33.6% (active) in [4]; 43.2% (active) in experiment [5]; 2.93% (inactive) in experiment [6]. Moreover, the inhibition in [7] was 36.5% (inactive); in [8], 23.1% (inactive); in experiment [9] it was 37.2% (active); in experiment [10], 75% (active).
As to `CCCN(CC)c1ncnc2[nH]ncc12`, the inhibition in experiment [1] is 72.3% (active); in experiment [2], 52.6% (active); in [3] it was 71.4% (active); in experiment [4], 50.1% (active); in experiment [5], 25.9% (inactive); in experiment [6], 45% (active). For the same molecule, the inhibition was 37.1% (inactive) in experiment [7], 69.2% (active) in experiment [8], -9.97% (inactive) in experiment [9] and 43.2% (inactive) in [10].
For the molecule `O=C(OCCC12CC3CC(CC(C3)C1)C2)c1ccc(NCc2cc(O)ccc2O)cc1`, the inhibition was 88.1% (active) in experiment [1]; 25.4% (inactive) in experiment [2]; 11.1% (inactive) in experiment [3]; 57.7% (active) in [4]; 72.6% (active) in experiment [5]; 80.7% (active) in experiment [6]. In addition, the inhibition in experiment [7] is 75.3% (active); in experiment [8], 83.8% (active); in experiment [9], 97.1% (active); in experiment [10] it was 98.4% (active).
Regarding `CCCc1ccc(C(=O)O/N=C(\N)c2ccccn2)cc1`, the inhibition was 16.8% (inactive) in experiment [1]; -24.7% (inactive) in experiment [2]; -82.5% (inactive) in experiment [3]; -63.2% (inactive) in experiment [4]; -12.5% (inactive) in experiment [5]; -85.8% (inactive) in experiment [6]. Besides, the inhibition in [7] is 2.79% (inactive); in experiment [8], -41.9% (inactive); in experiment [9] it was -18.6% (inactive); in experiment [10], 31.1% (inactive).
With `COc1ccc(/C=C2\SC(=O)N(CCCC(=O)Nc3ccc(C(=O)O)cc3)C2=O)cc1`, the inhibition in experiment [1] was 78% (active); in experiment [2], 71.8% (active); in experiment [3], 72.8% (active); in experiment [4] it was 63.3% (active); in experiment [5], 74.1% (active); in [6], 75.4% (active). Also, the inhibition in experiment [7] was 71.5% (active); in [8], 58.1% (active); in [9], 88.3% (active); in experiment [10], 93.3% (active).
Take `Cc1nc2c(O)c3c(c(O)c2nc1C)C1C=CC3CC1`: the inhibition in experiment [1] was 96.9% (active); in experiment [2], 93.2% (active); in experiment [3], 88.9% (active); in [4], 92.6% (active); in [5] it was 91.8% (active); in experiment [6], 107% (active). For the same molecule, the inhibition is 96.3% (active) in [7], 98.5% (active) in experiment [8], 75% (active) in [9] and 79.4% (active) in experiment [10].
